Screens (PubChem BioAssay)
This is a sample that favours compounds with a hit; in the whole collection about 5.1% have one here.
ANO1 block = TMEM16A chloride channel inhibitors, primary screen, cell-based, HTS; Anoctamin-1 (Mus musculus), Q8BHY3; HEK293 TMEM16A/YFP iodide influx fluorescence, ionomycin; normalized B-score (activity score, 25-100; higher = stronger inhibition) at 10 µM; actives 1.2% (n = 310,000); AID 588511, 2011;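 active = ratio plate-corrected score three or more library SD toward inhibition, starting fluorescence score within five deviations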;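 note: score derived from kinetic fluorescence span divided by baseline fluorescence per well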
CRFBP-R2 block = antagonists of CRF-BP/CRF-R2 complex, primary screen, cell-based, HEK293, calcium dye fluorescence, uHTS; AID 588475, 2011; actives 0.59% (n = 350,000); inhibition, % at 11.8 µM; CRF-induced calcium fluorescence;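 active = inhibition of the ligand-induced calcium signal above about 50% at the single tested concentration, limit read from the data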
NR3A LBD binder = binders of NR3A ligand-binding domain, primary screen, biophysical, differential scanning fluorimetry, uHTS; Glutamate receptor ionotropic, NMDA 3A (GRIN3A) ligand-binding domain; AID 1259313, 2017; NR3A LBD differential scanning fluorimetry, Tm shift; 0% = protein alone, 100% = glycine-bound protein; Tm shift relative to glycine control, % at 25 µM; actives 2.5% (n = 340,000);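 active = melting temperature shift of at least 10% of the positive control shift, at one fixed dose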
CRFBP-R2 agonist = agonists of CRF-BP/CRF-R2 complex, primary screen, cell-based, HEK293, calcium dye fluorescence, uHTS; calcium dye fluorescence (FLIPR); percent of saturating CRF peptide response; activation, % at 13.2 µM; actives 0.46% (n = 350,000); AID 588473, 2011;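 active = activation of at least 50%, plus an integration ratio under a set limit after plate pattern correction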
TMEM16A act = TMEM16A chloride channel activators or potentiators, primary screen, cell-based, HTS; Anoctamin-1 (Mus musculus), Q8BHY3; HEK293 TMEM16A/YFP-H148Q/I152L, iodide quench fluorescence; active compounds read low; B-score at 10 µM; actives 0.3% (n = 340,000); AID 623877, 2012;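 active = fluorescence-ratio B-score plate-corrected deviation score at least 3 library SD below zero, with starting fluorescence score within 5 deviations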;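 note: channel opened by trigger with iodide after compound preincubation; score built on the fluorescence ratio of max minus min over baseline; more negative score means more quench and so TMEM16A activation or potentiation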
MPTP block = mitochondrial permeability transition pore inhibitors, primary screen, biochemical, isolated mouse mitochondria, absorbance. actives 1.4% (n = 360,000). Ca2+ swelling absorbance, 30 min. inhibition, % at 10 µM;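 active = inhibition of 50% or more, scaled per plate between neutral and stimulator controls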
Large screens that a line does not name were inactive; ! = a repeat was not active.

C#CCN1C(=O)S/C(=C/c2cc(C)n(CC)c2C)C1=O	NR3A LBD binder 33.1
Cc1cc(C)c2nc(NCc3ccccc3O)sc2c1	NR3A LBD binder 27 (no result: TMEM16A act)
O=C(Nc1ccc(F)c(F)c1)c1ccc(-n2cncn2)c([N+](=O)[O-])c1	none (no result: ANO1 block)
CCNC(=S)Nc1cccc(S(=O)(=O)Nc2ccccc2OC)c1	none
COc1cc(NC(=O)c2cc(C3CC3)on2)c(OC)cc1Cl	NR3A LBD binder 14
C#CCN(C[C@H]1[C@H](OC(=O)NCc2ccccc2)[C@H](OC(=O)NCc2ccccc2)C[C@H]2C(=O)N(c3ccccc3)C(=O)[C@@H]12)S(=O)(=O)c1ccc(C)cc1	none (no result: ANO1 block, NR3A LBD binder, TMEM16A act)
O=C(N/N=C/c1ccc(OC(=O)c2ccccc2Cl)cc1)c1cc(O)cc(O)c1	NR3A LBD binder 13
Cn1nc(-c2ccc(Cl)cc2)c2cc(C(=O)NCCN3CCOCC3)sc21	none
CCCCNS(=O)(=O)NC(=O)C1=C(N2CCCC2)COC1=O	none (no result: ANO1 block)
CN(C)c1ccc(NC(=O)Nc2ccc3snnc3c2)cc1	NR3A LBD binder 35.9
COc1ccc(NC(=O)C(c2ccccc2)n2c(=O)c(-c3cc4ccccc4[nH]3)nc3ccccc32)cc1 (stereo unspecified)	none (no result: ANO1 block, CRFBP-R2 block, NR3A LBD binder, CRFBP-R2 agonist, TMEM16A act)
CCCOC(=O)c1c(-c2ccccc2)nc(CC)c(C(=O)SCC)c1CCC	NR3A LBD binder 10.1
O=[N+]([O-])c1ccc(NCCOc2ccccc2Cl)nc1	NR3A LBD binder 16.2
COc1cc(S(=O)(=O)N2CCN(Cc3ccccc3)CC2)ccc1Br	none
O=C(NCc1nc(-c2ccc(Cl)cc2)no1)c1ccc2c(c1)OCO2	none
O=C(NCCN1C(=O)S/C(=C\c2ccccc2F)C1=O)C1=COCCO1	none
Cn1c(-c2ccc(-c3ccccc3)cc2)c[nH]c1=S	CRFBP-R2 block 107.5
Cc1nnc(SCC(=O)Nc2ccccc2NC(=O)CSc2nnc(C)s2)s1	none
CNS(=O)(=O)c1cccc(C(=O)NCC(c2ccco2)N(C)C)c1 (stereo unspecified)	CRFBP-R2 block 110.5
O=S1(=O)CCN(C2CCCCCC2)CC1	none (no result: ANO1 block, NR3A LBD binder, TMEM16A act)
CCN(CC)S(=O)(=O)c1ccc(Cl)c(NC(=O)c2ccccc2C)c1	none
CCc1sc(C(=O)NCCc2ccc(S(N)(=O)=O)cc2)cc1C	none
O=S(=O)(c1ccc(SCCOc2ccc(F)cc2)nc1)N1CCCC1	NR3A LBD binder 14.1 (no result: ANO1 block)
O=C(CSc1nc2ccccc2o1)Nc1nc2ccc(Br)cc2s1	none
Cc1cccc(NC(=O)COC(=O)CC2CCCC2)c1C	none (no result: ANO1 block)
COc1ccc(C(=O)c2sc(Nc3ccccc3)c(C(=O)Nc3ccc(OC)c(OC)c3)c2N)cc1	none
O=c1[nH]c2ccc(S(=O)(=O)N3CCN(Cc4ccccc4)CC3)cc2[nH]c1=O	NR3A LBD binder 11.1
COc1ccc(OC)c(C2C(C(=O)c3ccc(C)o3)=C(O)C(=O)N2CCN2CCOCC2)c1 (stereo unspecified)	none
CCOc1c(C)cc(-c2ncccc2O)cc1C	CRFBP-R2 block 52!
Cc1ccc(NC(=O)Nc2ccc(S(N)(=O)=O)cc2)cc1	NR3A LBD binder 11.1
CC(/C=C/c1ccccc1F)=N\NC(=O)c1cccc(F)c1	NR3A LBD binder 22.0
COc1cccc(NC(=O)COC(=O)c2c3c(nc4ccccc24)CCC(C)C3)c1 (stereo unspecified)	NR3A LBD binder 18.6
CCCc1cc(=O)[nH]c(Nc2ccc(O)cc2)n1	NR3A LBD binder 10.0
Nc1n[nH]c(N)c1N=Nc1cccc(C(F)(F)F)c1	NR3A LBD binder 20.1
NC(=O)c1cc2c(s1)-c1cc(Cl)ccc1SC2	NR3A LBD binder 47
CC(C)C(=O)Nc1ccc(C(=O)NN2C(=O)c3ccccc3C2=O)cc1	NR3A LBD binder 13.0
COc1ccc(OCC(=O)Nc2ccc(N3CCN(C(=O)c4ccccc4C)CC3)cc2)cc1	NR3A LBD binder 17.6
O=C(NCc1ccccc1Cl)c1cnccn1	none
COc1ccc2c(CC(=O)OCC(=O)c3ccc(F)cc3)coc2c1	NR3A LBD binder 19
Cn1c(=O)c2c(ncn2CC(=O)OCC(=O)NCc2ccc(F)cc2)n(C)c1=O	none (no result: ANO1 block, NR3A LBD binder, TMEM16A act)
O=C(NCc1cn2ccccc2n1)C1CCC(=O)N(Cc2ccccc2F)C1 (stereo unspecified)	CRFBP-R2 block 61.3
N#CC(C#N)=C1C=C2C=C(N3CCCCC3)CCC2CC1 (stereo unspecified)	NR3A LBD binder 21.0, CRFBP-R2 agonist 186.9 (no result: TMEM16A act, MPTP block)
COc1cccc(C(=O)/C=C/Nc2ccc(S(=O)(=O)Nc3ccc(C(C)=O)cc3)cc2)c1	NR3A LBD binder 24.4
COc1ccc(Nc2cc(C)c3ccc(O)cc3n2)cc1	none
CC(C)=CCc1c(O)ccc(C2COc3c(CC=C(C)C)c(O)cc(O)c3C2=O)c1O (stereo unspecified)	NR3A LBD binder 11.2
CCOc1cc(/C=C(\C#N)C(=O)Nc2cccc(C(=O)O)c2)cc(Br)c1OC(=O)c1ccc(OC)cc1	ANO1 block 100
Clc1ccc2c(N/N=C/c3cccnc3)ccnc2c1	none
COc1ccc(-c2nn(-c3ccccc3)cc2/C=C/C(=O)OCC(=O)Nc2cccc(C#N)c2)cc1	NR3A LBD binder 25
COc1cc(C(=O)O)c2ccccc2n1	CRFBP-R2 block 65
Cc1cc(C)c2[nH]c(C(=O)N3CCC(n4nccc4NC(=O)C4CC4)CC3)c(C)c2c1	none
COc1ccc(C(=O)/C=C\c2ccc(NC(=O)c3cccs3)cc2)cc1	NR3A LBD binder 23.0
CC12CC3CC(C)(C1)CC(C(=O)NC1=NCCS1)(C3)C2	none
Cc1nc2n(c(=O)c1CCN1CCC(c3noc4cc(F)ccc34)CC1)CCCC2	NR3A LBD binder 10.4
CCCc1c(C(=O)N/N=C/c2ccc3c(c2)OCO3)nnn1-c1nonc1N	none (no result: ANO1 block, NR3A LBD binder, TMEM16A act)
C(=N\N1CCN(Cc2ccccc2)CC1)/c1ccc(-c2ccccc2)cc1	none
O=[N+]([O-])c1cc([N+](=O)[O-])c2oc(-c3ccccc3)c(Br)c2c1O	CRFBP-R2 block 57 (no result: ANO1 block)
O=C(O)CCC(=O)OCCCc1cc2ccccc2c(=O)o1	none (no result: ANO1 block)
